# Gal4-VP16 FLuc: counter-screen for ROR gamma inhibitors: Gal4-VP16 reporter | Drosophila S2 Gal4-VP16 UAS-luciferase, luminescence, 20 h | Potency, µM (titrated, usually from 53.6 µM), for inactives: top-dose activity, negative = inhibition, hits mostly inhibitors | actives 3.5% (n = 310,000) | AID 2546;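 also: Gal4-VP16 expression switched on by copper sulfate through the metallothionein promoter; potency is read from the fitted curve at half-maximal effect; % is scaled to controls: 0 for no effect and ±100 for the full control effect; nearly all actives have a fitted effect of over 50% in size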
# MBNL1-CUG inh: inhibitors of human MBNL1 binding to CUG repeat RNA. Q9NR56. TR-FRET MBNL1-His/biotin-(CUG)12 binding, 665/545 ratio. Potency, µM (highest dose often 57.5 µM), without a hit: at the top dose activity change, negative = inhibition, hits mostly inhibitors. actives 0.036% (n = 280,000); active = well fitted inhibition curve with a large enough effect in the signal ratio, with a control signal flat, not every such curve was filed as active; inconclusive = small, poorly fitted or top-dose-only effect, or effect the other way, or a change in a side signal; inactive = no such curve, though single readings can be large or run the other way; the % refers to the signal ratio; also: potency is read from the fitted curve at half-maximal effect; % is scaled to controls: 0 for no effect and ±100 for the full control effect
#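 Inhibition of protein-RNA binding appears as loss of TR-FRET between terbium anti-His antibody on MBNL1-His and streptavidin-XL665 on biotin-(CUG)12. Activity is normalized to buffer-only and uninhibited-complex controls.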
# Six1-Eya2 inh: blocks human Six1 binding to Eya2; Q15475+O00167; AlphaScreen GST-Six1/His-Eya2 binding, biochemical; stronger effect = lower value; activity change, % (no concentration beside the values); actives 0.56% (n = 360,000); AID 651725; in the data active = activity change below about -65%; inconclusive = mostly about -30% to -63%; also: % is scaled to controls: 0 for no effect and ±100 for the full control effect
#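 AlphaScreen luminescence read after one hour at 37 °C in darkness. Pin-transferred compounds met GST-Six1 and His-Eya2 protein (5X stock 250 nM/500 nM) plus glutathione donor and Ni-chelate acceptor beads (5X, 50 ug/mL).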
# CtBP-E1A blk: blocks the CtBP interaction with E1A | AlphaScreen GST-E1A/His-CtBP binding, 1536-well; stronger effect = lower value | activity change, % (concentration not given with the values) | actives 0.49% (n = 340,000); in the data active = activity change below about -65%; inconclusive = mostly about -30% to -63%; also: % is scaled to controls: 0 for no effect and ±100 for the full control effect
#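 In 5 uL wells, 23 nL compound meets equimolar GST-E1A and His-CtBP (5X stock 125 nM each) for 2 h, 37 °C. Beads (5X, 50 ug/mL) then 1 h, 37 °C, dark.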
# RORg inh: ROR gamma (mouse) transcription inhibition. actives 5.4% (n = 310,000). Drosophila S2 Gal4-RORgamma UAS-luciferase reporter, 20 h. Potency, µM (doses to about 53.6 µM), without a hit: top-dose activity change, negative = inhibition, hits mostly inhibitors. AID 2551; also: potency is read from the fitted curve at half-maximal effect; % is scaled to controls: 0 for no effect and ±100 for the full control effect; nearly all actives have a fitted effect of over 60% in size
#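 Schneider cells (Drosophila), stable Gal4 DBD–ROR gamma + UAS-luc; 1 hr cmpd preincubation; Cu2+ induction 700 uM final; 20 hr ambient; luminescence.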
# CBFb RUNX1 block: CBF-beta/RUNX1 interaction disruption. AlphaScreen CBFb-His/RUNX1-biotin binding, biochemical. Potency, µM (titrated, usually from 59.8 µM), without a hit: at the top dose activity, negative = inhibition, usual class: inhibitors. 230,000 tested, under 10 active; also: % of control where 0% means no effect
#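 CBF-beta (His) and RUNX1 (biotin), 30 nM each; 20 min preassociation; + compound, 15 min; + beads 50 ng each (Ni, streptavidin), 90 min; RT; AlphaScreen read.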
# * marks the source's active call; other numbers are inactive results; u = inconclusive; x = not tested or not shown; [ ] = another dose, or the depositor's remark. Only some compounds are listed: those with a hit (about 5.5% of all), similar ones and a draw of the others. Unless noted, calls follow the shape of the dose curve; as a rule, active = well fitted curve in the direction sought with a large enough effect; inconclusive = small, poorly fitted or top-dose-only effect, or another doubt; inactive = no such curve, though single readings can be large; an effect the other way counts as inactive or inconclusive.
SMILES,Gal4-VP16 FLuc,MBNL1-CUG inh,Six1-Eya2 inh,CtBP-E1A blk,RORg inh,CBFb RUNX1 block
Cc1cc(/C=N/NC(N)=S)c(C)n1-c1cccc(Cl)c1,10µM*,-3%,-13,-14,2.8µM*,-8%
OCCNCc1cccc(OCc2ccc(Cl)cc2)c1,15%,1%,18,0,4%,2%
O=C(COC(=O)C1CCC1)NCc1ccccc1Cl,-6%,-1%,12,1,-5%,-5%
NNC(=S)Nc1ccc(OC(F)(F)F)cc1,u,-9%,42,0,u,9%
CCn1c(=O)c(C(=O)NNC(=O)c2ccccc2F)c(O)c2ccccc21,u,-4%,-10,-17,7.9µM*,x
Cc1c(C(=O)N/N=C/c2cccs2)nnn1-c1nonc1N,u,u,-8,16,11µM*,x
O=C(Nc1ccc(OCC(=O)N2CCOCC2)cc1)c1ccccc1Cl,7.9µM*,4%,10,1,11µM*,x
CCOC(=O)C1=C(c2ccccc2)NC(=S)NC1c1cc([N+](=O)[O-])ccc1OC (configuration not stated),u,u,-3,-4,13µM*,-16%
O=C(Nc1cccc(C(F)(F)F)c1)c1csc(COCCO)n1,x,x,40,-22,x,x
Cc1ccc(NC(=S)N/N=C/c2ccc([N+](=O)[O-])s2)cc1,16µM*,u,u,u,7.1µM*,-1%
O=C(Nc1nc2c(F)cccc2s1)c1ccco1,-3%,22%,26,1,u,x
O=C1/C(=C/c2cccnc2)SC(=S)N1CC1CCCO1 (configuration not stated),6%,u,-4,13,10µM*,0%
CC1(OC(=O)c2cnc3ccccc3n2)C(=O)C=C2C=C(c3ccsc3)OC=C2C1=O (configuration not stated),-9%,x,x,x,15%,-3%
COc1ccc(-c2nc3ccccc3c(=O)n2O)cc1,u,3%,-1,-9,13µM*,x
C[C@H](NC(=O)c1nc[nH]c1C(=O)N[C@@H](Cc1ccccc1)C(=O)OCc1ccccc1)C(=O)OCc1ccccc1,u,-3%,-10,-7,11µM*,x
COc1ccccc1CN=Cc1[nH]c2ccc(Br)c(Cl)c2c1O,11µM*,5%,-1,-3,-101%,-8%
O=C(Oc1ccc(C(=S)N2CCOCC2)cc1)c1ccccc1,-15%,-3%,u,-16,35%,-3%
CC(C(=O)N(C)C1CCS(=O)(=O)C1)N1C(=O)/C(=C/c2ccc(F)cc2)SC1=S (configuration not stated),16µM*,u,-14,0,-7%,x
COC(=O)c1c(NC(=O)C2CCCCC2)sc2c1CC(C)(C)NC2(C)C,0%,-7%,3,3,-3%,x
Cc1ccsc1/C=N/NC(=O)Nc1ccccc1,u,5%,0,-10,41%,12%
O=C(O)CCN1C(=O)/C(=C\c2ccc(-c3nc4ccccc4s3)o2)SC1=S,10%,3%,u,-75*,43%,-5%
COc1ccc(CCn2c(=S)[nH]c3ccc(N4CCOCC4)cc3c2=O)cc1OC,u,-2%,-6,3,13µM*,-7%
CC(C)(C)C(=O)[C@@H]1[C@@H]2C(=O)N(Cc3ccccc3)C(=O)[C@@H]2[C@H]2c3ccccc3C=CN12,u,11%,x,x,11µM*,-16%
Clc1ccc(COn2c(-c3ccccc3)nc3ccccc32)cc1,u,-7%,9,10,10µM*,12%
O=C(NC(=S)Nc1nc(-c2ccccc2)cs1)c1cncc(Br)c1,u,1%,-2,-2,1.6µM*,-6%
SMILES,Gal4-VP16 FLuc,MBNL1-CUG inh,Six1-Eya2 inh,CtBP-E1A blk,RORg inh,CBFb RUNX1 block
COc1ccc(-c2cnn(-c3ccccc3)c2N)cc1OC,-6%,-8%,-5,-10,10%,-5%
Cc1cccc(-c2n[nH]c(=S)n2C)c1,u,-10%,-5,-7,u,-3%
c1ccc(OC2CCCCC2N2CCOCC2)cc1 (configuration not stated),x,x,1,0,x,x
Cc1cccc2c1-c1sc(C(=O)Nc3cccnc3)cc1CO2,16%,-7%,13,9,-14%,x
CC(C)[C@H](NC(=O)c1ccccc1)C(=O)NC1=NCCS1,x,x,2,7,x,x
CCOc1ccc(Br)cc1CNc1ccc2c(c1)OCCO2,9%,-1%,-77*,u,21%,u
S=C(NCc1ccco1)N1CCN(c2nc(-c3ccccc3)cs2)CC1,1%,16%,-15,3,-21%,-25%
Cc1cccnc1NC(=O)c1sc2ccccc2c1Cl,8.9µM*,14%,-10,-22,8.9µM*,x
Nc1ccn([C@@H]2O[C@H](C(=O)NCCCN3CCCC3=O)[C@@H](O)[C@H]2O)c(=O)n1,x,x,1,10,x,x
C=CCn1c(-c2ccccc2[N+](=O)[O-])n[nH]c1=S,u,26%,7,8,3.2µM*,3%
CC(=O)c1c(C)[nH]c(C(=O)OCC(=O)Nc2ccc(C)cc2[N+](=O)[O-])c1C,u,x,u,0,11%[10 µM],-12%
COc1ccccc1C(=O)Nc1cc(C)c(OCC(=O)N2CCOCC2)c(C)c1,-10%,-1%,-2,4,-7%,x
CCC1(CC)NC(=O)N(CC(=O)OC(C)C(=O)Nc2ccc(S(N)(=O)=O)cc2)C1=O (configuration not stated),x,x,4,2,x,x
CCOC(=O)c1cnc(-n2nc(C)cc2C)nc1Oc1ccc(C#N)cc1,-10%,6%,-2,7,1%,0%
COc1ccc(/C=C/C(=O)NC(=S)N2CCN(C)CC2)cc1,u,x,-5,-3,5.6µM*,-10%
COc1ccc(CNc2nc(-c3ccccc3CN(C)C)nc3ccccc23)c(OC)c1,u,x,x,x,13µM*,x
COc1ccc(/C=C2\SC(=S)N(CCC(=O)NCCCN3CCOCC3)C2=O)cc1,19%,u,-9,-6,9%,x
Cc1nnc(N/N=C/c2c(Cl)cccc2Cl)n1N,u,7%,12,3,u,0%
Cc1ccc(-c2nn(-c3ccccc3)cc2CO)cc1,-11%,-1%,0,10,11%,x
Oc1cccc2ccc(/C=C/c3c(F)cccc3Cl)nc12,u,-4%,4,14,3.2µM*,-7%

# From PubChem BioAssay
